For one assay, the target named is Focal adhesion kinase 1 (Homo sapiens) (UniProt Q05397). The assay is described as follows: PTK2 protein binding on printed compound slides – biochemical, small-molecule microarray, 635/667 nm fluorescence, BSA, DTT, primary screen (AID 1130).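 Note: composite of spot emission at 667 nm and signal to noise over triplicate slides.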 The conditions noted are these: 635 nm fluorescence, higher = more signal.
Sequence of Focal adhesion kinase 1 (Homo sapiens) (Q05397 whole entry, looked up): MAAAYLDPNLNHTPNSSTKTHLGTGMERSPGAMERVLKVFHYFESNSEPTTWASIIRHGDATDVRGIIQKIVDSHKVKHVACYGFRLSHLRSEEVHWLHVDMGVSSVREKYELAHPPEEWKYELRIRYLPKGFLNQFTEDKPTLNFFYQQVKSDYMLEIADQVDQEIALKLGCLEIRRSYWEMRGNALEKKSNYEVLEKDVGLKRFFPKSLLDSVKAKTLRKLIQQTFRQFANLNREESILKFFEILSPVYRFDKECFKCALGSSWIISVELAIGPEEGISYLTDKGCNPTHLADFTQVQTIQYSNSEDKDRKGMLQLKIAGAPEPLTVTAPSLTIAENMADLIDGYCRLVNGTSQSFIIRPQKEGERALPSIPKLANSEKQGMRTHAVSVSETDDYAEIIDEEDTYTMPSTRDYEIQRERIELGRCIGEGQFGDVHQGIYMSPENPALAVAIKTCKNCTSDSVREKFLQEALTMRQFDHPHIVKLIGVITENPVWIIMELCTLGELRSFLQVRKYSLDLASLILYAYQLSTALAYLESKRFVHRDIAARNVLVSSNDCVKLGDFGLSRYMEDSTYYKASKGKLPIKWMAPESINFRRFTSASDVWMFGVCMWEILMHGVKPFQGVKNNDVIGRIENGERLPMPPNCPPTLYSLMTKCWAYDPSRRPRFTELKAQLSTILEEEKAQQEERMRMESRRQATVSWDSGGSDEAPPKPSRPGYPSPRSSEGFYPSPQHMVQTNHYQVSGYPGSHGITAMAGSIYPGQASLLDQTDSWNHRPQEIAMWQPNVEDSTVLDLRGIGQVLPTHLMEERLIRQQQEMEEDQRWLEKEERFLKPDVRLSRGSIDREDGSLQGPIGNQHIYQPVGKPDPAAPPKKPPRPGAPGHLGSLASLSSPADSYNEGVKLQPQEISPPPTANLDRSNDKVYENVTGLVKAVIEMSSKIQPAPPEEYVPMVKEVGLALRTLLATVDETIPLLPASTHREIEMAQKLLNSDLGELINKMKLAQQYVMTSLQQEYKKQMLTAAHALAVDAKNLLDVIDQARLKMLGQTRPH
In turn, `C#CCN([C@@H](Cc1ccc(O)cc1)C(=O)OC)[C@@H](/C=C/C1CC1)[C@H](O)Cc1ccccc1` came in with a composite z-score of -0.0524.

As to `O=c1n(-c2ccccc2)c(=O)n2n1CC(COc1ccccc1)=C([C@H](O)CCc1ccccc1)[C@@H]2CO`, the composite z-score is -0.18. The same measure, in the same setting: for `CC(=O)NCCCC[C@@H]1NC(=O)[C@H]2C[C@@H](C(=O)NCCCC[N+](C)(C)C)[C@@H](c3cccc(OCCO)c3)N2C1=O` the value was 0.191; for `CN1C(=O)C2C=CC(C(O)c3ccccn3)N(N(c3ccccc3)c3ccccc3)C2C1=O` (stereo not drawn), 0.0673; for `C[N+](C)(C)CCCCCCNC(=O)[C@H]1C[C@H]2C(=O)NCC(=O)N2[C@H]1c1ccc(O)cc1`, -0.0037. Regarding `CCCC[C@@H]1C[C@H]1[C@@H](NC(=O)c1cccs1)c1ccc(C(F)(F)F)cc1`, the composite z-score was -0.0276. Molecule `COc1ccc(CCN2C(=O)[C@@]3(Cc4ccccc42)c2ccccc2C(=O)N(Cc2ccccc2OC)[C@H]3c2ccc(CO)cc2)cc1` yielded a composite z-score of -0.149. `C[C@@H]1NC(=O)[C@@]23C(=O)N[C@@H](Cc4ccccc4)C2[C@H](C)[C@@]2(C)O[C@H]2C3/C=C/C/C=C\CNC(=O)[C@@H]2CCCN2C1=O` (stereo partly drawn) returned a composite z-score of -0.178. Still for that read-out and setting: for `C=C(/C(=C/C[C@H](OC(C)=O)c1cccc(OCCO)c1)c1cnc2ccccc2c1)C(C)C` the value was 0.151. As to `[N-]=[N+]=NCc1ccccc1[C@H]1OC(c2ccc(OCCCO)cc2)=N[C@@]1(CCS(=O)(=O)c1ccccc1)C(=O)NCC(O)CO` (stereo partly drawn), the composite z-score is 1.33.

`Cc1cc(C)cc(N2C(=O)CSC2c2cccc([N+](=O)[O-])c2)c1` (stereo not drawn) gave a composite z-score of 1.55. Consider `COCCOC(=O)N1C(=O)[C@@]2(c3cc(C#CC4(O)CCCCCC4)ccc31)[C@H](c1ccc(O)cc1)N1[C@H](c3ccccc3)[C@H](c3ccccc3)OC(=O)[C@H]1[C@@H]2C(=O)NC[C@H](O)c1ccccc1`, for which the composite z-score was determined as 0.987.

With `COC(=O)c1cn(C[C@@H](Cc2ccccc2)NC(=O)N[C@H](CO)CCc2oc(C(C)=O)c(C(=O)OC)c2C(=O)OC)nn1`, the composite z-score is 0.192. In the case of `COC(=O)[C@@]1(Cc2ccccc2)[C@H]2c3cc(C(=O)N(C)C)n(Cc4c(CO)[nH]cc(C)c4=O)c3C[C@H]2CN1C(=O)c1ccccc1`, the composite z-score is 0.206. In the case of `CC(=O)NCCCC[C@@H]1NC(=O)[C@@H]2C[C@H](C(=O)NCCCC[N+](C)(C)C)[C@H](c3ccc(O)cc3)N2C1=O`, the composite z-score is -0.218. On the same count and under the same terms, under `COc1ccc([Si](C)(C)[C@@H]2[C@@H](CC(=O)N3Cc4ccccc4C[C@H]3CO)O[C@]3(C(=O)N(C)c4ccccc43)[C@H]2C)cc1` stands 0.0712. For the molecule `COCCOC(=O)N1C(=O)[C@@]2(c3cc(C#CC4=CCCCC4)ccc31)[C@H](C(N)=O)[C@H]1C(=O)O[C@H](c3ccccc3)[C@H](c3ccccc3)N1[C@@H]2c1ccccc1OCCO`, the composite z-score is 0.143.

Molecule `COC(=O)[C@@]1(Cc2ccc(OC)cc2)[C@@H]2C(=CC(=O)[C@H]2CC(=O)C(=O)N(C)C)CN1C(=O)c1ccccc1` showed a composite z-score of 0.242.

A further assay relates to Fibrinogen (Alexa647-labelled). The assay is described as follows: Alexa647-fibrinogen binding to printed small molecules – biochemical, small-molecule microarray, 635/667 nm fluorescence, artefact control for SMM control-protein annotation, profiling panel (AID 1131).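 Note: z-score merges 667 nm fluorescence with per-spot signal-to-noise over triplicate slides.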 Conditions: fibrinogen-A647 binding fluorescence, higher = more signal.
Consider `CC[C@H]1C2=C3C(CC[C@H]4C(OCc5ccc(F)cc5C(F)(F)F)OC[C@](C)([C@@H]34)N(C(=O)OC(C)(C)C)C2)C(COC)C1COC` (stereo partly drawn), for which the composite z-score is -0.0416. In the case of `CC(C)N1C(=O)C[C@@](C(=O)NCCCN(C)C)(c2ccc([N+](=O)[O-])cc2)[C@H]1c1ccc(CO)cc1`, the composite z-score stood at 0.47.

`NC(=O)NCC#Cc1ccc2c(c1)[C@]1(C(=O)N2)[C@H](C(=O)NC[C@H](O)c2ccccc2)[C@H]2C(=O)O[C@H](c3ccccc3)[C@H](c3ccccc3)N2[C@@H]1c1ccc(OCCO)cc1`: the composite z-score is 0.829.

As to `Cc1ccccc1C(O)C1C=CC2C(=O)N(C)C(=O)C2N1N(c1ccccc1)c1ccccc1` (stereo not drawn), the composite z-score was determined as 0.354. Turning to `C=CCC(OC(C)=O)[C@@H]1[C@@H](N(Cc2cc3ccccc3o2)C(=O)c2ccc(C)cc2)c2cc(OCCCO)ccc2N1C(=O)Cc1ccc(OC)cc1` (stereo partly drawn), the composite z-score worked out at 0.0839. As to `COC(=O)C1=CC(CCCO)=CC(C2CC2)N(C)C=C1C(=O)OC` (stereo not drawn), the composite z-score is -0.828.

`COc1cc2c(cc1OC)CN(C(=O)[C@@H]1[C@H]3C(=O)O[C@H](c4ccccc4)[C@H](c4ccccc4)N3[C@H](c3ccc(OCCO)cc3)[C@@]13C(=O)Nc1ccc(C#CC4(O)CCCCCC4)cc13)CC2` registered a composite z-score of 0.966.

Turning to `COc1cc(OC)c(C(O)C2C=CC3C(=O)N(c4ccccc4)C(=O)C3N2Nc2ccccc2)cc1Br` (stereo not drawn), the composite z-score is 0.454. `COc1ccc([Si](C)(C)[C@@H]2[C@@H](CC(=O)N(CCO)Cc3ccccc3)O[C@]3(C(=O)N(Cc4cccc(N5C(=O)c6cccc7cccc5c67)c4)c4ccccc43)[C@H]2C)cc1` displayed a composite z-score of 0.725.

Turning to `COC(=O)c1c2oc(c1C(=O)OC)C(=O)N(C)Cc1cn(nn1)C[C@H](Cc1ccccc1)NC(=O)N[C@H](CO)CC2`, the composite z-score is -1.15. On to `O=C(CS)NCCCCCCNC(=O)[C@H]1C[C@H]2C(=O)N[C@@H](Cc3ccccc3)C(=O)N2[C@H]1c1ccc(O)cc1`, for which the composite z-score came to 0.476. The molecule `O=C1C2C=CC(C(O)c3ccccc3)N(Nc3ccccc3F)C2C(=O)N1c1ccccc1` (stereo not drawn) came in with a composite z-score of 0.168. Molecule `CC(C)(C)N1CC=CC23O[C@@H]4C=CCOC(=O)[C@@H]4[C@H]2C(=O)N(CCCCCCO)[C@@H]3C1=O` (stereo partly drawn) yielded a composite z-score of -1.52. Regarding `CCCCO[C@H]1C[C@H]2C(I)=C[C@@H]1C(=O)[C@]21CO1`, the composite z-score was -0.886. Turning to `C=CCOC(=O)[C@H]1[C@@H]2C(=O)O[C@@H](c3ccccc3)[C@@H](c3ccccc3)N2[C@@H](c2ccc(OCCOC(=O)[C@@H]3C[C@@H]4C(=O)N5CCC[C@H]5C(=O)N4[C@@H]3c3ccc(O)cc3)cc2)[C@]12C(=O)Nc1ccc(I)cc12`, the composite z-score was 0.664.

As to `C=CCOC(=O)[C@H]1[C@@H]2C(=O)O[C@@H](c3ccccc3)[C@@H](c3ccccc3)N2[C@@H](c2ccc(OCCOC(=O)[C@H]3C[C@H]4C(=O)N[C@@H](CCCCNC(C)=O)C(=O)N4[C@H]3c3ccc(O)cc3)cc2)[C@]12C(=O)Nc1ccccc12`, the composite z-score was determined as 0.732.

`CCOc1cc(C(O)C2C=CC3C(=O)N(C)C(=O)C3N2Nc2ccccc2)ccc1O` (stereo not drawn) showed a composite z-score of 0.651. Molecule `C#CCN([C@@H](Cc1ccc(O)cc1)C(=O)OC)[C@@H](/C=C/C1CC1)[C@H](O)Cc1ccccc1` had a composite z-score of -0.519. Molecule `O=c1n(-c2ccccc2)c(=O)n2n1CC(COc1ccccc1)=C([C@H](O)CCc1ccccc1)[C@@H]2CO` gave a composite z-score of 0.783. In the case of `CC(=O)NCCCC[C@@H]1NC(=O)[C@H]2C[C@@H](C(=O)NCCCC[N+](C)(C)C)[C@@H](c3cccc(OCCO)c3)N2C1=O`, the composite z-score came out at 0.231.

For `CN1C(=O)C2C=CC(C(O)c3ccccn3)N(N(c3ccccc3)c3ccccc3)C2C1=O` (stereo not drawn), the composite z-score amounted to 0.66. Molecule `C[N+](C)(C)CCCCCCNC(=O)[C@H]1C[C@H]2C(=O)NCC(=O)N2[C@H]1c1ccc(O)cc1` yielded a composite z-score of 0.211. For the molecule `CCCC[C@@H]1C[C@H]1[C@@H](NC(=O)c1cccs1)c1ccc(C(F)(F)F)cc1`, the composite z-score was -0.364. For the molecule `COc1ccc(CCN2C(=O)[C@@]3(Cc4ccccc42)c2ccccc2C(=O)N(Cc2ccccc2OC)[C@H]3c2ccc(CO)cc2)cc1`, the composite z-score is -1.45. Consider `C[C@@H]1NC(=O)[C@@]23C(=O)N[C@@H](Cc4ccccc4)C2[C@H](C)[C@@]2(C)O[C@H]2C3/C=C/C/C=C\CNC(=O)[C@@H]2CCCN2C1=O` (stereo partly drawn), for which the composite z-score is -1.12. On to `C=C(/C(=C/C[C@H](OC(C)=O)c1cccc(OCCO)c1)c1cnc2ccccc2c1)C(C)C`, for which the composite z-score was -0.325. With `[N-]=[N+]=NCc1ccccc1[C@H]1OC(c2ccc(OCCCO)cc2)=N[C@@]1(CCS(=O)(=O)c1ccccc1)C(=O)NCC(O)CO` (stereo partly drawn), the composite z-score was found to be 1.01.

Regarding `Cc1cc(C)cc(N2C(=O)CSC2c2cccc([N+](=O)[O-])c2)c1` (stereo not drawn), the composite z-score stood at 1.03.

In turn, `COCCOC(=O)N1C(=O)[C@@]2(c3cc(C#CC4(O)CCCCCC4)ccc31)[C@H](c1ccc(O)cc1)N1[C@H](c3ccccc3)[C@H](c3ccccc3)OC(=O)[C@H]1[C@@H]2C(=O)NC[C@H](O)c1ccccc1` came in with a composite z-score of 0.87. For `COC(=O)c1cn(C[C@@H](Cc2ccccc2)NC(=O)N[C@H](CO)CCc2oc(C(C)=O)c(C(=O)OC)c2C(=O)OC)nn1`, the composite z-score turned out to be 0.729. On the same count and under the same terms, for `COC(=O)[C@@]1(Cc2ccccc2)[C@H]2c3cc(C(=O)N(C)C)n(Cc4c(CO)[nH]cc(C)c4=O)c3C[C@H]2CN1C(=O)c1ccccc1` the value was 0.819; for `CC(=O)NCCCC[C@@H]1NC(=O)[C@@H]2C[C@H](C(=O)NCCCC[N+](C)(C)C)[C@H](c3ccc(O)cc3)N2C1=O`, 0.764; for `COc1ccc([Si](C)(C)[C@@H]2[C@@H](CC(=O)N3Cc4ccccc4C[C@H]3CO)O[C@]3(C(=O)N(C)c4ccccc43)[C@H]2C)cc1`, 0.855.

As to `COCCOC(=O)N1C(=O)[C@@]2(c3cc(C#CC4=CCCCC4)ccc31)[C@H](C(N)=O)[C@H]1C(=O)O[C@H](c3ccccc3)[C@H](c3ccccc3)N1[C@@H]2c1ccccc1OCCO`, the composite z-score was 0.939.

For `COC(=O)[C@@]1(Cc2ccc(OC)cc2)[C@@H]2C(=CC(=O)[C@H]2CC(=O)C(=O)N(C)C)CN1C(=O)c1ccccc1`, the composite z-score was found to be 0.833.

Values taken from PubChem BioAssay.
